{"source": "PubChem BioAssay (NCATS)", "key": {"[1]": {"assay": "qHTS Assay for Identification of Small Molecule Inducers of Hypoxia Response (AID 2120; active means well fitted curve in the direction sought with a large enough effect in the signal ratio, with a control signal flat, not every such curve was filed as active; the % refers to the signal ratio; further: potency means the concentration at half of the fitted maximal effect)", "summary_of_the_method": "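HRE-bla ME-180, 2500 cells/well, 0.5% dialyzed FBS medium; cpd titration, 17 h 37 degrees C; CCF4 2.5 h RT; Ex 405, Em 460/530 ratio -> %Activity, AC50.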"}, "[2]": {"target": "Estrogen receptor (Homo sapiens) (UniProt P03372)", "sequence (P03372 whole entry, looked up)": "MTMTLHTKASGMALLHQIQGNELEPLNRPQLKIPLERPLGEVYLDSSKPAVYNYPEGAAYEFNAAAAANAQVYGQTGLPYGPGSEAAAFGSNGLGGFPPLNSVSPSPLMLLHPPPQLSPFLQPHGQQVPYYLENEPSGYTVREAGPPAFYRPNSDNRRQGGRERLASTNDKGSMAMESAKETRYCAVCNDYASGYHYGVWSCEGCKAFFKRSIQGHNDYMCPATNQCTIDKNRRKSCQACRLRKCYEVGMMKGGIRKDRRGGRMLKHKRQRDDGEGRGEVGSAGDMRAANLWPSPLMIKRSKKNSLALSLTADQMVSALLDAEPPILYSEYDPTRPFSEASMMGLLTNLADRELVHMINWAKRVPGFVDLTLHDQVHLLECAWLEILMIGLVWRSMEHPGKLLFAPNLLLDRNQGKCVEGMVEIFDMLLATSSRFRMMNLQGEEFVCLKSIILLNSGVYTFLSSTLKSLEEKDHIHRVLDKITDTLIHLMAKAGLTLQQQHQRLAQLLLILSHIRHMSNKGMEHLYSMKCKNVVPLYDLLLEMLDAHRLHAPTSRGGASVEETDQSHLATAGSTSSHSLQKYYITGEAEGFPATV", "assay": "qHTS assay for small molecule antagonists of estrogen receptor alpha signaling (AID 588513; active means well fitted curve in the direction sought with a large enough effect in the signal ratio, with a control signal flat, not every such curve was filed as active; the % refers to the signal ratio)", "summary_of_the_method": "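Cells were plated at 5000/well and incubated 4 h at 37 C. Compounds were added as 1:2 dilution series, duplicates. 17-beta-estradiol (0.5nM final) was added for 18 h before CCF4 detection.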"}, "[3]": {"assay": "qHTS assay for small molecule agonists of the antioxidant response element (ARE) signaling pathway (AID 651741; active means well fitted activation curve with a large enough effect in the signal ratio; the % refers to the signal ratio; further: potency means the concentration at half of the fitted maximal effect)", "summary_of_the_method": "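HepG2 ARE-bla reporter cells, 2,000/well; 5 h settle at 37 C/5% CO2; compound pin transfer (23 nL, DMSO); 16 h at 37 C; LiveBLAzer B/G FRET substrate, 2 h RT; fluorescence intensity read.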"}, "[4]": {"assay": "qHTS assay for environmental chemicals that activate the Aryl hydrocarbon Receptor (AhR) signaling pathway (AID 651777); further: potency means the concentration at half of the fitted maximal effect; nearly all actives have a fitted effect of over 15% in size", "conditions": "1A2-DRE human hepatoma cells, luciferase, 24 h; activation: stronger effect = higher value", "summary_of_the_method": "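Human hepatoma 1A2-DRE cells stably carrying a DRE/CYP1A2 promoter–luciferase reporter, 1,200 cells/well, exposed to compound 24 hr at 37 C. Luciferase read by One-Glo luminescence after 30 min at room temperature; increased signal marks AhR activation.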"}, "[5]": {"target": "Nuclear receptor ROR-gamma (Homo sapiens) (UniProt P51449)", "sequence (P51449 whole entry, looked up)": "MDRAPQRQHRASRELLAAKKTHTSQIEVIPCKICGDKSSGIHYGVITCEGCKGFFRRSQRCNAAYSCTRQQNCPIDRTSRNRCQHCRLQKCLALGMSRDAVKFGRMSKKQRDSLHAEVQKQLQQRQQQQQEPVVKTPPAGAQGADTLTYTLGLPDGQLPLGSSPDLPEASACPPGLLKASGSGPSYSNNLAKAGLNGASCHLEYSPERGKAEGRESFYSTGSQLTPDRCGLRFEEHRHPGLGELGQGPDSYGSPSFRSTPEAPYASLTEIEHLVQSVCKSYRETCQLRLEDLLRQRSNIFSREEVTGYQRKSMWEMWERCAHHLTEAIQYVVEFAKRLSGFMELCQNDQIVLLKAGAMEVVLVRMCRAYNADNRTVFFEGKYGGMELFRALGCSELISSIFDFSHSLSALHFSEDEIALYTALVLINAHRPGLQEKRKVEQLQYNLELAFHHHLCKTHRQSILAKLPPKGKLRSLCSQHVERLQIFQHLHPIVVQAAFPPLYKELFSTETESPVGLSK", "assay": "qHTS assay for small molecule antagonists of the retinoid-related orphan receptor gamma (ROR-gamma) signaling pathway (AID 651802); further: series mostly up to about 92 µM; nearly all actives have a fitted effect of over 60% in size", "summary_of_the_method": "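Doxycycline-induced reporter activity in engineered CHO cells (TET-inducible ROR, RORE-LUC) was measured by luminescence after 16hr compound exposure at 37C.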"}}, "note": "“And” between values parts separate entries of the source, which are not always exact repeats. Identical values can stand only once. Records with an inconclusive call do not appear. The source made the active and inactive calls. Unless noted, the call rests on the fitted dose curve; in most records, active means well fitted curve in the direction sought with a large enough effect; inconclusive means small, poorly fitted or top-dose-only effect, or another doubt; inactive means no such curve, though single readings can be large; an effect the other way counts as inactive or inconclusive.", "data": [{"molecule": "c1ccc2c(c1)-c1cccc3c1c-2cc1ccccc13", "values": [{"measurement": "Potency", "setting": "[1]", "result": "44.7 µM (active)"}, {"measurement": "Potency", "setting": "[2]", "result": "inactive"}, {"measurement": "Potency", "setting": "[3]", "result": "10.6 µM (active) and 6.11 µM (active)"}, {"measurement": "Potency", "setting": "[4]", "result": "10 µM (active)"}, {"measurement": "Potency", "setting": "[5]", "result": "inactive"}]}]}
